Test results from the supplement of paper PMC4466140.

B1: unnamed (peptide)
chain: PAPPPPPRASRPTPN
B2: unnamed (peptide)
chain: RTIRKLPLMSLSEYF
B3: unnamed (peptide)
chain: HVRRSILALPLGVLL
B4: unnamed (peptide)
chain: VNIPSPSSSPPPIPK

target: AgAbp1; assay: SPOT peptide array binding signal intensity (averaged, normalized) (arbitrary units (background-subtracted, floor 0; scale differs between SH3 domains)); higher = stronger binding of the SH3 domain to the peptide
Method in brief: (§1)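 Four yeast species supplied the SH3 domains, which were expressed as GST fusions in E. coli BL21(DE3) and purified on glutathione Sepharose. Incubation with cellulose membranes carrying synthetic 15-mer peptides, cysteines exchanged for serines, ran overnight at 4°C at 10 μg/ml in TBS-based blocking buffer. Binding signal is reported as normalized, background-subtracted spot intensity averaged over replicates, in arbitrary units not shared between domains.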

Binder	SPOT peptide array binding signal intensity
B1	7.5
B2	7.5
B3	8

target: AgBbc1; assay: as above
Method in brief: as §1

Binder	SPOT peptide array binding signal intensity
B1	438
B2	14.5
B3	2.75

target: AgBem1-D1; assay: as above
Method in brief: as §1

Binder	SPOT peptide array binding signal intensity
B1	19.5
B2	106
B3	39

target: AgBzz1-D1; assay: as above
Method in brief: as §1

Binder	SPOT peptide array binding signal intensity
B1	57
B2	8
B3	≤ 0

target: AgBzz1-D2; assay: as above
Method in brief: as §1

Binder	SPOT peptide array binding signal intensity
B1	8
B2	21
B3	2.5

target: AgCyk3; assay: as above
Method in brief: as §1

Binder	SPOT peptide array binding signal intensity
B1	1
B2	0.5
B3	1

target: AgFus1; assay: as above
Method in brief: as §1

Binder	SPOT peptide array binding signal intensity
B1	≤ 0
B2	345
B3	605

target: AgHof1; assay: as above
Method in brief: as §1

Binder	SPOT peptide array binding signal intensity
B1	0.5
B2	34.5
B3	22.8

target: AgHse1; assay: as above
Method in brief: as §1

Binder	SPOT peptide array binding signal intensity
B1	1.5
B2	356
B3	325

target: AgLsb1; assay: as above
Method in brief: as §1

Binder	SPOT peptide array binding signal intensity
B1	6.5
B2	≤ 0
B3	61.5

target: AgLsb4; assay: as above
Method in brief: as §1

Binder	SPOT peptide array binding signal intensity
B1	185
B2	61.5
B3	201

target: AgMyo5; assay: as above
Method in brief: as §1

Binder	SPOT peptide array binding signal intensity
B1	≤ 0
B2	0.25
B3	≤ 0

target: AgNbp2; assay: as above
Method in brief: as §1

Binder	SPOT peptide array binding signal intensity
B1	111
B2	379
B3	57

target: AgRvs167; assay: as above
Method in brief: as §1

Binder	SPOT peptide array binding signal intensity
B1	34.2
B2	3
B3	0.5

target: AgSho1; assay: as above
Method in brief: as §1

Binder	SPOT peptide array binding signal intensity
B1	≤ 0
B2	122
B3	64

target: AgSla1-D1-D2; assay: as above
Method in brief: as §1

Binder	SPOT peptide array binding signal intensity
B1	3.5
B2	46
B3	6

target: AgSla1-D3; assay: as above
Method in brief: as §1

Binder	SPOT peptide array binding signal intensity
B1	2
B2	8
B3	5

target: CaAbp1-D1; assay: as above
Method in brief: as §1

Binder	SPOT peptide array binding signal intensity
B1	24.5
B2	285
B3	120

target: CaAbp1-D2; assay: as above
Method in brief: as §1

Binder	SPOT peptide array binding signal intensity
B1	3
B2	123
B3	85

target: CaBbc1; assay: as above
Method in brief: as §1

Binder	SPOT peptide array binding signal intensity
B1	657
B2	42.5
B3	10

target: CaBem1-D1; assay: as above
Method in brief: as §1

Binder	SPOT peptide array binding signal intensity
B1	21
B2	66.5
B3	10

target: CaBzz1-D1; assay: as above
Method in brief: as §1

Binder	SPOT peptide array binding signal intensity
B1	934
B2	82.5
B3	21

target: CaBzz1-D2; assay: as above
Method in brief: as §1

Binder	SPOT peptide array binding signal intensity
B1	162
B2	63.5
B3	22

target: CaCyk3; assay: as above
Method in brief: as §1

Binder	SPOT peptide array binding signal intensity
B1	21
B2	59
B3	3

target: CaFus1; assay: as above
Method in brief: as §1

Binder	SPOT peptide array binding signal intensity
B1	45.5
B2	942
B3	2060

target: CaHof1; assay: as above
Method in brief: as §1

Binder	SPOT peptide array binding signal intensity
B1	17.5
B2	≤ 0
B3	≤ 0

target: CaHse1; assay: as above
Method in brief: as §1

Binder	SPOT peptide array binding signal intensity
B1	3.5
B2	121
B3	25

target: CaLsb1; assay: as above
Method in brief: as §1

Binder	SPOT peptide array binding signal intensity
B1	0.5
B2	4.5
B3	0.25

target: CaLsb4; assay: as above
Method in brief: as §1

Binder	SPOT peptide array binding signal intensity
B1	939
B2	282
B3	47

target: CaMyo5; assay: as above
Method in brief: as §1

Binder	SPOT peptide array binding signal intensity
B1	1.5
B2	6
B3	5.25

target: CaNbp2; assay: as above
Method in brief: as §1

Binder	SPOT peptide array binding signal intensity
B2	571
B3	450

target: CaRvs167; assay: as above
Method in brief: as §1

Binder	SPOT peptide array binding signal intensity
B2	42.5
B3	16.8

target: CaRvs167-3; assay: as above
Method in brief: as §1

Binder	SPOT peptide array binding signal intensity
B2	4.75
B3	7.75

target: CaSho1; assay: as above
Method in brief: as §1

Binder	SPOT peptide array binding signal intensity
B2	668
B3	439

target: CaSla1-D1-D2; assay: as above
Method in brief: as §1

Binder	SPOT peptide array binding signal intensity
B2	152
B3	≤ 0

target: CaSla1-D3; assay: as above
Method in brief: as §1

Binder	SPOT peptide array binding signal intensity
B2	98.2
B3	25

target: ScAbp1; assay: as above
Method in brief: as §1

Binder	SPOT peptide array binding signal intensity
B2	23
B3	22

target: ScBbc1; assay: as above
Method in brief: as §1

Binder	SPOT peptide array binding signal intensity
B2	5.25
B3	≤ 0

target: ScBem1-D1; assay: as above
Method in brief: as §1

Binder	SPOT peptide array binding signal intensity
B2	48
B3	10

target: ScBzz1-D1; assay: as above
Method in brief: as §1

Binder	SPOT peptide array binding signal intensity
B2	15
B3	12.5

target: ScBzz1-D2; assay: as above
Method in brief: as §1

Binder	SPOT peptide array binding signal intensity
B2	21
B3	3.5

target: ScCyk3; assay: as above
Method in brief: as §1

Binder	SPOT peptide array binding signal intensity
B2	28.5
B3	56

target: ScFus1; assay: as above
Method in brief: as §1

Binder	SPOT peptide array binding signal intensity
B2	328
B3	522

target: ScHof1; assay: as above
Method in brief: as §1

Binder	SPOT peptide array binding signal intensity
B2	3
B3	1.5

target: ScHse1; assay: as above
Method in brief: as §1

Binder	SPOT peptide array binding signal intensity
B2	1080
B3	772

target: ScLsb1; assay: as above
Method in brief: as §1

Binder	SPOT peptide array binding signal intensity
B2	2
B3	5.5

target: ScLsb2; assay: as above
Method in brief: as §1

Binder	SPOT peptide array binding signal intensity
B2	≤ 0
B3	≤ 0

target: ScLsb3; assay: as above
Method in brief: as §1

Binder	SPOT peptide array binding signal intensity
B2	639
B3	182

target: ScLsb4; assay: as above
Method in brief: as §1

Binder	SPOT peptide array binding signal intensity
B2	92
B3	15.5

target: ScMyo3; assay: as above
Method in brief: as §1

Binder	SPOT peptide array binding signal intensity
B2	2.5
B3	≤ 0

target: ScMyo5; assay: as above
Method in brief: as §1

Binder	SPOT peptide array binding signal intensity
B2	4.5
B3	≤ 0

target: ScNbp2; assay: as above
Method in brief: as §1

Binder	SPOT peptide array binding signal intensity
B2	556
B3	114

target: ScPex13; assay: as above
Method in brief: as §1

Binder	SPOT peptide array binding signal intensity
B2	54.2
B3	≤ 0

target: ScRvs167; assay: as above
Method in brief: as §1

Binder	SPOT peptide array binding signal intensity
B2	71.7
B3	22.2

target: ScSho1; assay: as above
Method in brief: as §1

Binder	SPOT peptide array binding signal intensity
B2	1040
B3	1000

target: ScSla1-D1-D2; assay: as above
Method in brief: as §1

Binder	SPOT peptide array binding signal intensity
B2	290
B3	5

target: ScSla1-D3; assay: as above
Method in brief: as §1

Binder	SPOT peptide array binding signal intensity
B2	58.2
B3	2

target: SpAbp1-D1; assay: as above
Method in brief: as §1

Binder	SPOT peptide array binding signal intensity
B2	85.5
B3	124

target: SpBbc1; assay: as above
Method in brief: as §1

Binder	SPOT peptide array binding signal intensity
B2	1
B3	2

target: SpBzz1-D1; assay: as above
Method in brief: as §1

Binder	SPOT peptide array binding signal intensity
B2	109
B3	30

target: SpBzz1-D2; assay: as above
Method in brief: as §1

Binder	SPOT peptide array binding signal intensity
B2	1
B3	≤ 0
B4	≤ 0

target: SpCyk3; assay: as above
Method in brief: as §1

Binder	SPOT peptide array binding signal intensity
B2	8.5
B3	3
B4	1

target: SpHof1; assay: as above
Method in brief: as §1

Binder	SPOT peptide array binding signal intensity
B2	239
B3	49
B4	≤ 0

target: SpHof1-2; assay: as above
Method in brief: as §1

Binder	SPOT peptide array binding signal intensity
B2	18
B3	8.5
B4	≤ 0

target: SpHof1-3; assay: as above
Method in brief: as §1

Binder	SPOT peptide array binding signal intensity
B2	327
B3	180
B4	≤ 0

target: SpHse1; assay: as above
Method in brief: as §1

Binder	SPOT peptide array binding signal intensity
B2	458
B3	508
B4	43

target: SpLsb1; assay: as above
Method in brief: as §1

Binder	SPOT peptide array binding signal intensity
B2	3.5
B3	2
B4	≤ 0

target: SpLsb4; assay: as above
Method in brief: as §1

Binder	SPOT peptide array binding signal intensity
B2	816
B3	73.5
B4	≤ 0

target: SpMyo1; assay: as above
Method in brief: as §1

Binder	SPOT peptide array binding signal intensity
B2	7
B3	2.5
B4	1720

target: SpNbp2; assay: as above
Method in brief: as §1

Binder	SPOT peptide array binding signal intensity
B2	484
B3	194
B4	≤ 0

target: SpPex13; assay: as above
Method in brief: as §1

Binder	SPOT peptide array binding signal intensity
B2	26
B3	≤ 0
B4	1.5

target: SpRvs167; assay: as above
Method in brief: as §1

Binder	SPOT peptide array binding signal intensity
B2	20
B3	9.83
B4	≤ 0

target: SpSla1-D1-D2; assay: as above
Method in brief: as §1

Binder	SPOT peptide array binding signal intensity
B2	≤ 0
B3	2
B4	2

target: SpSla1-D3; assay: as above
Method in brief: as §1

Binder	SPOT peptide array binding signal intensity
B2	19
B3	1
B4	2
